Inconclusive results are not listed. Unmarked numbers belong to inactive results. Calls of active or inactive are those of the source. Calls follow the shape of the full dose curve.
assay: qHTS assay to identify small molecule antagonists of the estrogen receptor alpha (ER-alpha) signaling pathway - cell viability counter screen (AID 743074); settings: ERalpha-bla HEK293 viability, CellTiter-Glo luminescence, 18 h; series mostly up to 69.4 µM; activity, negative = cytotoxicity: at the top concentration;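 also: HEK293 cells carrying ER-alpha-UAS-bla reporter stimulated with 17beta-estradiol; nearly all actives have a fitted effect of over 45% in size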
% is scaled to controls: 0 for no effect and ±100 for the full control effect.

| SMILES | activity, negative = cytotoxicity | Potency |
| --- | --- | --- |
| Cc1ccc2c(c1)c1c3n2CCNC3CCC1 (stereo not given) | -11.4% | – |
| O=C(O)c1ccccc1C(=O)Nc1ccc(S(=O)(=O)Nc2nccs2)cc1 | 12.6% | – |
| C[C@H](CCC(=O)O)[C@H]1CC[C@H]2[C@@H]3[C@H](O)C[C@@H]4C[C@H](O)CC[C@]4(C)[C@H]3C[C@H](O)[C@]12C | -5.26% | – |
| CC(CC(=O)O)CC(C)(C)C (stereo not given) | 19.1% | – |
| CCCOCCOCCOCCO | 5.15% | – |
| COc1ccc(/C=N/NC(=O)c2ccncc2)cc1OC | 5.98% | – |
| C1=C\CC/C=C\CC/1 | 14.7% [at 79.1 µM] | – |
| O=C(O)/C=C/c1ccccc1 | – | inactive |
| Cn1c(=O)c2c(ncn2CC2OCCO2)n(C)c1=O | 12.2% | – |
| Nc1ccc(S(=O)(=O)Nc2ccccn2)cc1 | -6.81% [at 32.6 µM] | – |
| O=S(=O)(O)CCO | 11.3% [at 79.1 µM] | – |
| CCN(CCC#N)c1ccccc1 | -2.48% | – |
| CC(=O)OCCCc1ccccc1 | 19% | – |
| CCCCCC(=O)OCC | 15.5% | – |
| COCC(=O)Nc1c(I)c(C(=O)NCC(O)CO)c(I)c(C(=O)N(C)CC(O)CO)c1I (stereo not given) | 8.94% [at 32.6 µM] | – |
| CCCCCCCCCOCC1CO1 (stereo not given) | 9.17% [at 79.1 µM] | – |
| O=C1NC2NC(=O)NC2N1 (stereo not given) | -5.96% | – |
| COc1cc2c3cc1Oc1cc(ccc1O)C[C@@H]1c4c(cc(OC)c(O)c4Oc4ccc(cc4)C[C@@H]3N(C)CC2)CC[N+]1(C)C | 10.7% | – |
| O=C(O)C(=O)Nc1cccc(-c2nn[nH]n2)c1 | -0.947% | – |
| COCCOCCOCCOC | 20.5% | – |
| CN(C)CCOCCN(C)CCO | 8.26% | – |
| CCc1nccnc1C | -7.33% | – |
| SCCSCCS | -10.6% | – |
| C=C(C)C(=O)OCCCCCCOC(=O)C(=C)C | 12.9% | – |
| CC(=O)c1ccc(OCC(=O)N2CCCCC2)cc1 | 6.24% | – |

From PubChem BioAssay (Tox21)
